According to PubChem BioAssay (EPA / NIEHS):
Records with an inconclusive call do not appear. Activity calls are given as the source filed them. The calls were made as follows, unless noted: active = hit-call score of the fitted dose curve at least 0.9, where 1 is the maximum; inactive = score below 0.9.

What was measured:
[1] = ATG_GLI_CIS: Attagene CIS-FACTORIAL HepG2 Assay for human Zinc Finger Protein GLI1 (AID 2282945); details: HepG2, Attagene cis-factorial reporter mRNA, GLI element; actives raise or lower the signal
Outline: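 Bidirectional curve fits relative to DMSO, using reporter mRNA levels from RT-PCR plus capillary electrophoresis. Cells were HepG2 transiently carrying cis-regulated reporter constructs, harvested 24 h after dosing.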

[2] = ATG_GRE_CIS: Attagene CIS-FACTORIAL HepG2 Assay for human Glucocorticoid Response Elements (GRE) (AID 2282947); details: HepG2 GRE cis-reporter, Attagene multiplex mRNA; actives raise or lower the signal
Outline: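 Multiplexed cis-reporter mRNA induction, HepG2, 24 h post-dose. RT-PCR, FAM-labelled, HpaI-digested amplicons by CE. Bidirectional fit vs DMSO.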

[3] = ATG_TCF_b_cat_CIS: Attagene CIS-FACTORIAL HepG2 Assay for human T-Cell-Factor with beta-catenin (TCF/b-cat) (AID 2282965); details: HepG2 TCF/beta-catenin cis-reporter transcription, actives raise or lower the signal
Outline: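 Endogenous TCF/LEF activity read as reporter transcript level via RT-PCR and capillary electrophoresis fluorescence in transfected HepG2, 24 h exposure; gain or loss of signal fitted against DMSO controls.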

[4] = biological target: X-box-binding protein 1 (Homo sapiens) (UniProt P17861); experiment: ATG_Xbp1_CIS: Attagene CIS-FACTORIAL HepG2 Assay for human X-box Binding Protein 1 (XBP1) (AID 2282972); details: HepG2 XBP1 cis-element reporter, Attagene multiplex; actives raise or lower the signal
X-box-binding protein 1 (Homo sapiens), sequence (P17861 whole entry, looked up): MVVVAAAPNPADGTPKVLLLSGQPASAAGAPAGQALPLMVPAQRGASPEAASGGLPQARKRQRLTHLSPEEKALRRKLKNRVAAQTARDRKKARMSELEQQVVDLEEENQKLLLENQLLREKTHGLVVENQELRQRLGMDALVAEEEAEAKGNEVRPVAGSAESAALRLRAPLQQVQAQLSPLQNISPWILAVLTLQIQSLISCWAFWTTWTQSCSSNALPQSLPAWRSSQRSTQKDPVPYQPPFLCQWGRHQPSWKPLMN
Outline: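 Reporter transcripts were quantified by RT-PCR with fluorescent primer extension and capillary electrophoresis after 24 h chemical exposure. Cells: transiently transfected HepG2 carrying cis-regulated reporter constructs; data fitted bidirectionally relative to DMSO.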

[5] = ATG_GAL4_TRANS: Attagene TRANS-FACTORIAL HepG2 Assay for GAL4 (Internal Marker) (AID 2282976; active = hit-call score of the fitted dose curve at least 0.9, where 1 is the maximum); details: HepG2 Attagene TRANS GAL4 internal marker reporter
Outline: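 RT-PCR/capillary electrophoresis readout of reporter mRNA. HepG2, transient MRTU transfection (GAL4-UAS reporters), 24 h compound exposure. Background-control endpoint, positive direction vs DMSO baseline.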

[6] = ATG_M_32_TRANS: Attagene TRANS-FACTORIAL HepG2 Assay for M32 Transcription Factor (Internal Marker) (AID 2282984; active = hit-call score of the fitted dose curve at least 0.9, where 1 is the maximum); details: HepG2 Attagene TRANS M32 internal marker reporter
Outline: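 Cell-based TRANS-format assay in HepG2: exogenous chimeric GAL4 reporter units transiently expressed, compounds applied 24 h. Reporter mRNA detected by RT-PCR plus capillary electrophoresis; this readout is an internal background marker.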

[7] = biological target: Nuclear respiratory factor 1 (Homo sapiens) (UniProt Q16656); experiment: ATG_NRF1_CIS: Attagene CIS-FACTORIAL HepG2 Assay for human Nuclear Respiratory Factor 1 (NRF1) Orphan Gene (AID 2282987); details: HepG2 NRF1 cis-element reporter, Attagene multiplex; actives raise or lower the signal
Nuclear respiratory factor 1 (Homo sapiens), sequence (Q16656 whole entry, looked up): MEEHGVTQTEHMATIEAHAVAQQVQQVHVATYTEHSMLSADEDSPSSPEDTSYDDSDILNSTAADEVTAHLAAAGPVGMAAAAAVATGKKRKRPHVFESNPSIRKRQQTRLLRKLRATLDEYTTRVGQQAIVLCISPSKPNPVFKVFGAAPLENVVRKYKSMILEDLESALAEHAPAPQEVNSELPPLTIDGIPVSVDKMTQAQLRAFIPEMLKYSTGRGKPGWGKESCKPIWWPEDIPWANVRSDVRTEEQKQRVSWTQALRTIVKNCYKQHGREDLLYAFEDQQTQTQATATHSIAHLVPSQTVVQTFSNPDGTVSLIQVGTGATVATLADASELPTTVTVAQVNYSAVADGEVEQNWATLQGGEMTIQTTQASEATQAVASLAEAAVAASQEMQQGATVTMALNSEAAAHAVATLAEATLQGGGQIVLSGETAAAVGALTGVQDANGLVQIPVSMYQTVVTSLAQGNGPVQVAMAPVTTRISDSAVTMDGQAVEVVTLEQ
Outline: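 Multiplexed cis-reporter assay, HepG2 cells, 24 h treatment. Total RNA → oligo(dT) RT → PCR with reporter-specific primers → 6-FAM primer extension → HpaI cut → CE. Bidirectional fit vs DMSO.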

[8] = ATG_NF_kB_CIS: Attagene CIS-FACTORIAL HepG2 Assay for human Nuclear Factor Kappa B (NF-kB) (AID 2282991); details: HepG2 Attagene cis-factorial NF-kB reporter mRNA; actives raise or lower the signal
Outline: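 Transient MRTU transfection of human HepG2 liver cells → 24 h chemical exposure → total RNA, oligo(dT) RT → PCR, 6-FAM primer extension, HpaI digest 2 h 37 C → CE fragment analysis. Bidirectional fitting, DMSO negative control.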

[9] = TOX21_p53_BLA_p2_viability: Viability Assessment in the Tox21 HCT-116 p53 Agonism Beta-lactamase Assay, Phase 2 (AID 2283591; active = hit-call score of the fitted dose curve at least 0.9, where 1 is the maximum;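 also: actives lower the ATP signal meaning cytotoxicity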)
Outline: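 Cytotoxicity readout: CellTiter-Glo ATP luminescence, 30 min at room temperature, after the beta-lactamase read. Cells were HCT116 exposed 16 h at 37C to compounds pin-transferred at 217-fold dilution from DMSO stocks.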

[10] = biological target: Cellular tumor antigen p53 (Homo sapiens) (UniProt P04637); experiment: TOX21_p53_BLA_p3_ratio: Tox21 HCT-116 p53 Agonism Beta-lactamase Assay, Ratio, Phase 3 (AID 2283596; active = hit-call score of the fitted dose curve at least 0.9, where 1 is the maximum)
Cellular tumor antigen p53 (Homo sapiens), sequence (P04637 whole entry, looked up): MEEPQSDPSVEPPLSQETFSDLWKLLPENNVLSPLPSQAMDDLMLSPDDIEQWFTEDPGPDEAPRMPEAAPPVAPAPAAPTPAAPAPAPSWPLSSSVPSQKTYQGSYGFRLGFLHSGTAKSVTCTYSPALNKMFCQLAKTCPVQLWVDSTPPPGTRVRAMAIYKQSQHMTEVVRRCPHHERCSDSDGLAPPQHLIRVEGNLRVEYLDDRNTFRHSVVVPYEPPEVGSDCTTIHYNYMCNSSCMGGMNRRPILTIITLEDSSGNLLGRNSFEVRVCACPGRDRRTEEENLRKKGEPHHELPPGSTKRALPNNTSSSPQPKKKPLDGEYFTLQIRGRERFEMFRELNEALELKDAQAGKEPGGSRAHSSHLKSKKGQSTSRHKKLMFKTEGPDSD
Outline: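 Cells were seeded at 4000/well, rested 5 h at 37C, then dosed with DMSO compound solutions (217-fold dilution) for 16 h. CCF4-AM substrate was loaded for 2 h at room temperature, and the 460/530 nm emission ratio was fitted for gain of signal versus DMSO.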

[11] = TOX21_p53_BLA_p5_viability: Viability Assessment in the Tox21 HCT-116 p53 Agonism Beta-lactamase Assay, Phase 5 (AID 2283600; active = hit-call score of the fitted dose curve at least 0.9, where 1 is the maximum)
Outline: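 ATP luminescence (CellTiter-Glo, 30 min, RT) served as the viability read-out, with loss of signal indicating cytotoxicity. Compounds in DMSO were pinned at a 217-fold dilution onto 4000 cells/well and incubated 16 h, 37C.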

[12] = biological target: Hepatocyte nuclear factor 4-alpha (Homo sapiens) (UniProt P41235); experiment: ATG_HNF4a_TRANS: Attagene TRANS-FACTORIAL HepG2 Assay for human Hepatocyte Nuclear Factor 4 alpha (HNF4a) (AID 2282982; active = hit-call score of the fitted dose curve at least 0.9, where 1 is the maximum); details: HepG2 HNF4a transactivation reporter, mRNA readout
Hepatocyte nuclear factor 4-alpha (Homo sapiens), sequence (P41235 whole entry, looked up): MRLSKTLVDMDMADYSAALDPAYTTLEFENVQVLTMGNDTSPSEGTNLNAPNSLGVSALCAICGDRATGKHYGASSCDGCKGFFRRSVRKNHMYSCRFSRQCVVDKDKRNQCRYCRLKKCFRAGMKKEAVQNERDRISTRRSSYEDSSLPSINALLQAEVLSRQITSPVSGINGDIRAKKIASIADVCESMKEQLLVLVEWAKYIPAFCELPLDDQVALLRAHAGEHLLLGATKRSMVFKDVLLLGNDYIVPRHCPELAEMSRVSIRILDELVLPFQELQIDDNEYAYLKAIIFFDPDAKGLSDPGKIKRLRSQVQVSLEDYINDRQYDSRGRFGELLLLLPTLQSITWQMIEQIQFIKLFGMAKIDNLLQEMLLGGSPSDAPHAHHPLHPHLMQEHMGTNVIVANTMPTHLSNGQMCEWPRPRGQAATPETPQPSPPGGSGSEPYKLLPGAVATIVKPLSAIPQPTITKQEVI
Outline: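 Multiplexed reporter assay: transfected HepG2, 24 h exposure, total RNA → oligo(dT) RT → PCR → 6-FAM extension → HpaI digest → CE fluorescence. DMSO = negative control.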

[13] = biological target: Transcriptional activator Myb (Homo sapiens) (UniProt P10242); experiment: ATG_Myb_CIS: Attagene CIS-FACTORIAL HepG2 Assay for human Myeloblastosis (Myb) Proto-Oncogene Transcription Factor (AID 2282986); details: HepG2 Attagene CIS-FACTORIAL Myb reporter transcription; actives raise or lower the signal
Transcriptional activator Myb (Homo sapiens), sequence (P10242 whole entry, looked up): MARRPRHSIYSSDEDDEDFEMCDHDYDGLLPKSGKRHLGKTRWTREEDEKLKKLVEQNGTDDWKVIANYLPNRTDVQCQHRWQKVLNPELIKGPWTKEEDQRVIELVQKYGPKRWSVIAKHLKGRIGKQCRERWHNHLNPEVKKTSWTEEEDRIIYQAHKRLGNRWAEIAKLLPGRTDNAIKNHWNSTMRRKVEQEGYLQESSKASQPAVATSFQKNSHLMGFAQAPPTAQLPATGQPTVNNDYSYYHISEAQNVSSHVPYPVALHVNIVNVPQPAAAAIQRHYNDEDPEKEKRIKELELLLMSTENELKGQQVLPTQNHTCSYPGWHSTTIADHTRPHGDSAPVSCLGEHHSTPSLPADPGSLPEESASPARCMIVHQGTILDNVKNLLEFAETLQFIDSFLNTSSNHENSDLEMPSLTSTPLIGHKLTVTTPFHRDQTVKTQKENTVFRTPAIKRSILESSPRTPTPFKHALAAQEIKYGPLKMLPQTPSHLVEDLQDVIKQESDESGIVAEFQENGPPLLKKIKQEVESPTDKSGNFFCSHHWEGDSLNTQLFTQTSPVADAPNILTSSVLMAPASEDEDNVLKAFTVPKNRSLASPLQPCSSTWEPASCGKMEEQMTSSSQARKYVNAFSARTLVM
Outline: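 Reporter transcript levels, quantified by fluorescent RT-PCR and capillary electrophoresis, serve as the read-out. Transfected HepG2 cells carrying cis-promoter reporter units are dosed for 24 hours, and curves are fitted bidirectionally against DMSO controls.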

[14] = biological target: human Retinoid X Receptor beta (RXRb), RXRB (gene 6257) (UniProt P28702); experiment: ATG_RXRb_TRANS: Attagene TRANS-FACTORIAL HepG2 Assay for human Retinoid X Receptor beta (RXRb) (AID 2283013; active = hit-call score of the fitted dose curve at least 0.9, where 1 is the maximum)
human Retinoid X Receptor beta (RXRb), RXRB (gene 6257), sequence (P28702 whole entry, looked up, the tested form may be a part): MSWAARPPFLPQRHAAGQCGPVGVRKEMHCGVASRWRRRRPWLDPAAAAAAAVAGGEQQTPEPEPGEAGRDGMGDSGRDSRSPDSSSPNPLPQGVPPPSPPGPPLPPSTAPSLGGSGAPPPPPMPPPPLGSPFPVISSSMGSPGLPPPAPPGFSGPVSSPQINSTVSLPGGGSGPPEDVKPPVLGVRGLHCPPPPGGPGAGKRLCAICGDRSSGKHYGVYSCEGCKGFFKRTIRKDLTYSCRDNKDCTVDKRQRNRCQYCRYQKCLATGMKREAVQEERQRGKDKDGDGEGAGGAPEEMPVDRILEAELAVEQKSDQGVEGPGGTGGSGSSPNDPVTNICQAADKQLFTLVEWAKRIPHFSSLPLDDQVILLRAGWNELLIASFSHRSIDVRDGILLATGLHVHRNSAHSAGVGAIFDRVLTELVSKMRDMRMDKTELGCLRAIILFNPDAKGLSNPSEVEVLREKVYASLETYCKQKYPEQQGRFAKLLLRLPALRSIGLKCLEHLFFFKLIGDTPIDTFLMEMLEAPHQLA
Outline: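 After a 24 h incubation with test chemical, transfected HepG2 cells carrying NR-Gal4 fusions and GAL4-UAS reporter transcription units yield RNA whose reporter cDNA is FAM-labelled, HpaI-cut and sized by capillary electrophoresis; increases over DMSO are scored.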

[15] = ATG_Oct_MLP_CIS: Attagene CIS-FACTORIAL HepG2 Assay for human Octamer-Binding Transcription Factor (Oct) (AID 2282993); details: HepG2 Attagene cis-factorial Oct reporter, mRNA; actives raise or lower the signal
Outline: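 HepG2, transient MRTU transfection, cis promoter elements; 24 h dosing; RT-PCR/CE fluorescence read-out of reporter mRNA; fit both directions vs DMSO.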

[16] = biological target: Cellular tumor antigen p53 (Homo sapiens) (UniProt P04637); experiment: TOX21_p53_BLA_p2_ratio: Tox21 HCT-116 p53 Agonism Beta-lactamase Assay, Ratio, Phase 2 (AID 2283592; active = hit-call score of the fitted dose curve at least 0.9, where 1 is the maximum)
Outline: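 Readout: blue/green (460/530 nm) FRET emission ratio after 2 h CCF4-AM loading at room temperature, excitation 405 nm. HCT116 p53 bla cells, 16 h compound exposure at 37C, 5% CO2; agonist direction fitted against DMSO baseline.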

[17] = biological target: Cellular tumor antigen p53 (Homo sapiens) (UniProt P04637); experiment: TOX21_p53_BLA_p5_ratio: Tox21 HCT-116 p53 Agonism Beta-lactamase Assay, Ratio, Phase 5 (AID 2283599; active = hit-call score of the fitted dose curve at least 0.9, where 1 is the maximum)
Outline: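 Beta-lactamase reporter ratio (blue 460 nm over green 530 nm, 405 nm excitation) after 2 h CCF4-AM loading, in HCT-116 cells exposed 16 h at 37 C to compounds pinned at 217-fold dilution. Increases relative to DMSO baseline scored.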

[18] = biological target: Cellular tumor antigen p53 (Homo sapiens) (UniProt P04637); experiment: TOX21_p53_BLA_p4_ratio: Tox21 HCT-116 p53 Agonism Beta-lactamase Assay, Ratio, Phase 4 (AID 2283601; active = hit-call score of the fitted dose curve at least 0.9, where 1 is the maximum)
Outline: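 Signal is the blue/green (460nm/530nm) ratio of cleaved versus uncleaved CCF4-AM substrate, read after 2 h substrate loading. Cells were HCT116 carrying the p53-responsive beta-lactamase reporter, dosed 16 h at 37C, 5% CO2; CellTiter-Glo measured in parallel.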

[19] = biological target: Retinoic acid receptor alpha (Homo sapiens) (UniProt P10276); experiment: ATG_DR5_RAR_CIS: Attagene CIS-FACTORIAL HepG2 Assay for human Retinoic Acid Receptor Alpha (RARE), DR5 submotif (AID 2282934); details: HepG2 Attagene cis-factorial RARE DR5 reporter, mRNA; actives raise or lower the signal
Retinoic acid receptor alpha (Homo sapiens), sequence (P10276 whole entry, looked up): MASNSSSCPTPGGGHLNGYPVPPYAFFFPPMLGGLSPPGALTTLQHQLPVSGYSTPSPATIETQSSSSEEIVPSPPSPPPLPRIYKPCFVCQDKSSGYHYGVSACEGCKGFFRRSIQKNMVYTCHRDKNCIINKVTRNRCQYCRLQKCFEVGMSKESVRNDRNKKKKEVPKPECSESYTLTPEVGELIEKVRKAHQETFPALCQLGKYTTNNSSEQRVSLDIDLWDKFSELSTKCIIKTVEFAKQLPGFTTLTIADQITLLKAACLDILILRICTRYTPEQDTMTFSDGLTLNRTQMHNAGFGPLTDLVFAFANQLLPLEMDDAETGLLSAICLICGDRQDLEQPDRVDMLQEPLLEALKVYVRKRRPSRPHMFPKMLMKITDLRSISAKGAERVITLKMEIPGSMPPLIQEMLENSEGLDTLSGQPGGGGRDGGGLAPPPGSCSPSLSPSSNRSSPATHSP
Outline: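 Reporter transcripts from a DR5-regulated unit, measured via RT-PCR plus capillary electrophoresis, reflect endogenous RAR activity in transiently transfected human HepG2 liver cells. Exposure lasted 24 h; gain or loss of signal scored against DMSO.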

[20] = ATG_PBREM_CIS: Attagene CIS-FACTORIAL HepG2 Assay for human Phenobarbital-responsive Enhancer Module (PBREM) (AID 2282955); details: HepG2 PBREM cis-reporter, Attagene multiplexed transcription; actives raise or lower the signal
Outline: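 Endogenous transcription factors in human liver HepG2 cells drive a PBREM cis-element reporter, whose transcript level after 24 h treatment is quantified by RT-PCR with capillary electrophoresis; activity fitted in both directions against DMSO.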

Measured: AC50

CN(C)CCC(c1ccc(Cl)cc1)c1ccccn1 (configuration not stated)
inactive: [1] | [2] | [3] | [4] | [5] | [6] | [7] | [8] | [9] | [10] | [11]

CCCCn1cc[n+](C)c1
inactive: [1] | [3] | [4] | [12] | [13] | [14]

CC(C)n1c(/C=C/[C@@H](O)C[C@@H](O)CC(=O)O)c(-c2ccc(F)cc2)c2ccccc21
not listed: [4] | [7] | [8] | [12] | [19] | [20]
inactive: all other assays above

CCCCCCCC#N
inactive: [19] | [2] | [3] | [5] | [12] | [13] | [7] | [8]

CC/C=C/CCO
not listed: [6] | [8] | [12] | [19] | [20]
inactive: all other assays above

CC(=O)Nc1c(I)c(NC(C)=O)c(I)c(C(=O)O)c1I
inactive: [19] | [2] | [3] | [4] | [12] | [13] | [7]

c1ccc2c(c1)Oc1ccccc1S2
not listed: [1] | [4] | [5] | [10] | [11] | [12] | [13] | [19]
inactive: all other assays above

O=[N+]([O-])c1ccc2nc[nH]c2c1
inactive: [1] | [20] | [3] | [13] | [7] | [8]

O=C(O)/C=C/C(=O)O
inactive: [2] | [20] | [3] | [4] | [5] | [6] | [13] | [8] | [15]

Nc1ccc(S(=O)(=O)Nc2cnc3ccccc3n2)cc1
active: [14] 31.5 µM
not listed: [3] | [5] | [15] | [19]
inactive: all other assays above

N#CCN(CC#N)CCN(CC#N)CC#N
not listed: [9] | [10] | [16] | [17] | [18] | [19]
inactive: all other assays above

c1ccc(CNc2ncnc3nc[nH]c23)cc1
not listed: [5] | [6] | [10] | [14] | [16] | [17] | [18]
inactive: all other assays above

CC/C=C\CC1=C(C)CCC1=O
not listed: [2] | [5] | [9] | [13] | [15] | [19]
inactive: all other assays above

CC(=O)OC(C)(C)Cc1ccccc1
not listed: [2] | [3] | [6] | [13] | [14] | [15] | [17] | [20]
inactive: all other assays above

CC(C)(Oc1ccc(Cl)cc1)C(=O)O
not listed: [5] | [8] | [19]
inactive: all other assays above

CC(C)CC(=O)CC(C)C
not listed: [2] | [6] | [12] | [14] | [19] | [20]
inactive: all other assays above

Cc1cc(-n2nc3ccc(Cl)cc3n2)c(O)c(C(C)(C)C)c1
inactive: [19] | [2] | [20] | [4] | [5] | [12] | [13] | [15] | [16] | [10] | [17]

Cc1ccccc1S(=O)(=O)O
inactive: [19] | [1] | [3] | [4] | [12] | [13] | [9] | [10] | [11] | [18]

CC(C)=CCOC(=O)c1ccccc1
not listed: [3] | [5] | [7] | [10] | [12] | [13] | [20]
inactive: all other assays above

O=C(O)c1ccccc1C(=O)O
not listed: [4]
inactive: all other assays above

O=C(O)c1nc(Cl)c(Cl)c(Cl)c1Cl
inactive: [19] | [1] | [2] | [20] | [3] | [5] | [12] | [6] | [13] | [7] | [15]

CCC(C)NC(N)=O (configuration not stated)
inactive: [20] | [3] | [4] | [6] | [13] | [8] | [15] | [16] | [10]

CC(O)(P(=O)(O)O)P(=O)(O)O
inactive: [4] | [5] | [13] | [15] | [14]

CC=CC(=O)O
inactive: [19] | [1] | [2] | [3] | [4] | [5] | [12] | [6] | [13] | [8] | [15]
